The values below come from the supplement of paper PMC8540655.

Unmarked numbers belong to inactive results.

This experiment deals with Aedes aegypti larvae. The experiment can be described thus: larval motility relative to same well at 0 h (fraction); higher = more motile (less active compound), active = 0.4 or less. The note with it: 10 µM. In outline: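 With INVAPP, 200 frames at 100 ms intervals were captured at 0, 2 and 24 h from 96-well plates holding about 10 Aedes aegypti larvae per well (100 µL). The larvae were 18–24 h old, hatched at 25 °C in pond salt solution with yeast, and compounds were added at 10 µM with 1% v/v DMSO, with solvent and larvicide control wells on each plate. For relative motility, each well's score is divided by that well's baseline score, and the median over three independent larval batches is given.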

With `N=C(N)NCCCCC(=O)Nc1cc(C(F)(F)F)cc(NC(=O)c2cc(C(=O)Nc3cc(C(F)(F)F)cc(NC(=O)CCCCNC(=N)N)c3O[C@@H]3CCNC3)ncn2)c1O[C@@H]1CCNC1`, the larval motility (2 h) was 0.425 and the larval motility (24 h) is 0.764.
For `COc1ccc2c(c1OC)C(=O)OC2C1c2c(cc3c(c2OC)OCO3)CCN1C` (stereo not given) the same measures were 0.987 and 0.828.
The matching figures for `O=C(NCCN1CCCCC1)c1cccc(C(F)(F)F)c1`: 0.912 and 1.4.
For `COc1cc(Cc2cc(N)nc(N)n2)cc(OC)c1OC` the same measures were 0.774 and 1.44.
For the compound `NC(=O)c1nccn([C@@H]2O[C@H](CO)[C@@H](O)[C@H]2O)c1=O`, the larval motility (2 h) is 0.824 and the larval motility (24 h) was 1.16.
For the compound `O=C(O)C(Cc1c[nH]c2ccccc12)N1C(=O)c2ccccc2C1=O` (stereo not given), the larval motility is 1.75 (2 h) and 1.18 (24 h).
For `CCO/N=C/c1ccc(OCCCCN2CCN(c3ccncc3)C2=O)cc1` the same measures were 1.36 and 1.3.
The matching figures for `CN(Cc1ccc(C(C)(C)C)cc1)Cc1cccc2ccccc12`: 0.508 and 0.64.
The matching figures for `O=C(Nc1ccc(N2CCN(C(=O)c3ccccc3)CC2)cc1)c1ccc2c(c1)OCO2`: 0.946 and 0.971.
As for `CCOC(=O)N[C@@H]1CC[C@@H]2[C@@H](C1)C[C@H]1C(=O)O[C@H](C)[C@H]1[C@H]2/C=C/c1ccc(-c2cccc(F)c2)cn1`, the larval motility runs as follows: (2 h) 1.18; (24 h) 0.624.
